Rows were chosen to be rich in hits. Some 15% of all compounds tested hit in one or more screens of this group.
ELG1 repair inh – qHTS screen for small molecules that inhibit ELG1-dependent DNA repair in human embryonic kidney (HEK293T) cells expressing luciferase-tagged ELG1; HEK293T ELG1-luciferase reporter, luminescence, 16 h; DNA damage induced by 5-fluorouridine; Potency, µM (top dose mostly 46.1 µM), for the others: at the highest dose activity change, negative = inhibition, actives largely listed as inhibitors; 330,000 compounds, 2.3% hits; also: nearly all actives have a fitted effect of over 55% in size
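Quantitative HTS, concentration-response format. 2,000 cells/well co-treated with 5-fluorouridine and compound, 16 hr in 5% CO2 at 37 °C; ONE-Glo luminescence read after 30 min.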
TDP1 cell noCPT – qHTS for Inhibitors of human tyrosyl-DNA phosphodiesterase 1 (TDP1): qHTS in cells in absence of CPT; Potency, µM (top dose mostly 46.2 µM), for the others: top-dose activity change, negative = growth inhibition, hits mostly inhibitors; 420,000 compounds, 15% hits; AID 686978, 2013; DT40 Tdp1-/- hTDP1 cells, no CPT, ATP luminescence, 48 h; also: nearly all actives have a fitted effect of over 55% in size
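Readout: luminescence from CellTiter-Glo after 30 min in the dark at RT. Cells: DT40 Tdp1-/- with stable hTDP1, 400/well. Exposure: compounds alone, ≥48 hr, 37 °C.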
Gal4-VP16 FLuc – VP16 counterscreen qHTS for inhibitors of ROR gamma transcriptional activity. Drosophila S2 Gal4-VP16 UAS-luciferase, luminescence, 20 h. Potency, µM (highest dose often 53.6 µM), without a hit: at the highest dose activity, negative = inhibition, usual class: inhibitors. 310,000 compounds, 3.5% hits. AID 2546, 2010;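 also: Gal4-VP16 expression switched on by copper sulfate through the metallothionein promoter; nearly all actives have a fitted effect of over 50% in size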
RORg inh – qHTS for inhibitors of ROR gamma transcriptional activity | Drosophila S2 Gal4-RORgamma UAS-luciferase reporter, 20 h | AID 2551, 2010 | 310,000 compounds, 5.4% hits | Nuclear receptor ROR-gamma (Mus musculus), P51450 | Potency, µM (titrated, usually from 53.6 µM), without a hit: at the top dose activity change, negative = inhibition, actives largely listed as inhibitors; also: nearly all actives have a fitted effect of over 60% in size
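Read-out: Photinus luciferase luminescence; inhibitors lower reporter signal. Insect Schneider cells with Gal4-ROR gamma fusion under metallothionein promoter, UAS reporter; 700 uM final copper sulfate induction, 20 hr, ambient temperature.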
12-LOX inh – Primary qHTS assay for inhibitors of human arachidonate 12S-lipoxygenase (ALOX12): Round 2; AID 1671190, 2021; purified 12hLO, xylenol orange hydroperoxide absorbance; Potency, µM (doses to about 108 µM), for inactives: at the top dose activity change, negative = inhibition, usual class: inhibitors; 580,000 compounds, 1.1% hits; Polyunsaturated fatty acid lipoxygenase ALOX12 (Homo sapiens), P18054
Target sequence (P18054 whole entry, looked up): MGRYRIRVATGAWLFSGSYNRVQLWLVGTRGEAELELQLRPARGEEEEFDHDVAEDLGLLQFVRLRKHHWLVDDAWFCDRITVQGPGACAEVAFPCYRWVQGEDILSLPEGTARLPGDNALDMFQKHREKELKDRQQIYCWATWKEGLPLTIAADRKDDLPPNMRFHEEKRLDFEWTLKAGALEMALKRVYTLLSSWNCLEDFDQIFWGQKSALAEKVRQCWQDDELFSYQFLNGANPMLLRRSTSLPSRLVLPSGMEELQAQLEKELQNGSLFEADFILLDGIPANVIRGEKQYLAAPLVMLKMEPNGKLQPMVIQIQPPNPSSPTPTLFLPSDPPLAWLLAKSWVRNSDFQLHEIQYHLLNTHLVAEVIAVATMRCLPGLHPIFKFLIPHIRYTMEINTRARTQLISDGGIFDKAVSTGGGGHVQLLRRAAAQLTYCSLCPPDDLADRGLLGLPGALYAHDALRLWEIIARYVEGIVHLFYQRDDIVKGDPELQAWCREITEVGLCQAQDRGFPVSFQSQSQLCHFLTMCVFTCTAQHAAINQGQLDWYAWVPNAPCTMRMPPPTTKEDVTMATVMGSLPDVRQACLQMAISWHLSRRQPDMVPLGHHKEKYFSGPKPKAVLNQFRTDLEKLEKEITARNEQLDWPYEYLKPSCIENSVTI
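Hydroperoxide product was detected by ferrous iron/xylenol orange as the 573 to 405 nm absorbance ratio. Arachidonic acid at 40 uM (final) was turned over for 30 min at room temperature by 150 nM human 12hLO, pH 7.0 Hepes buffer, after 15 min compound preincubation.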
TDP1 cell CPT – qHTS for Inhibitors of human tyrosyl-DNA phosphodiesterase 1 (TDP1): qHTS in cells in presence of CPT; Potency, µM (top dose mostly 46.2 µM), inactives show top-dose activity change, negative = growth inhibition, usual class: inhibitors; AID 686979, 2013; 420,000 compounds, 12% hits; chicken DT40 Tdp1-/-;hTDP1 cells + 20 nM CPT, ATP luminescence, 48 h; also: nearly all actives have a fitted effect of over 55% in size
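Chicken DT40 Tdp1-/- cells complemented with human TDP1, 400 cells/well, exposed to compounds plus 20 nM camptothecin for at least 48 h at 37 C; viability read as ATP content by CellTiter-Glo luminescence.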
Active calls of the source: *; ? = inconclusive; nt = no result given; [ ] = another dose, or the depositor's remark. Calls follow the shape of the dose curve; as a rule, active = well fitted curve in the direction sought with a large enough effect; inconclusive = small, poorly fitted or top-dose-only effect, or another doubt; inactive = no such curve, though single readings can be large; an effect the other way counts as inactive or inconclusive. % is scaled to controls: 0 for no effect and ±100 for the full control effect; potency is read from the fitted curve at half-maximal effect.

SMILES	ELG1 repair inh	TDP1 cell noCPT	Gal4-VP16 FLuc	RORg inh	12-LOX inh	TDP1 cell CPT
CCn1c(NC(=O)c2oc3ccccc3c2CSC)nc2ccccc21	nt	nt	nt	nt	-2%	nt
CCn1c(SCC(=O)Nc2cccc(OC)c2)nc2ccccc2c1=O	23µM*	?	-2%	?	17%	?
CCOc1ccc(OCCn2c(=S)[nH]c3c(N)ncnc32)cc1	-3%	0%	4%	2.5µM*	?	-22%
CCN(C(=O)c1cc(OC)c(OC)c(OC)c1)C1CCCCC1	nt	23µM*	nt	nt	11%	?
Cc1ccccc1S(=O)(=O)Cc1ccc(C(=O)NCCN2CCCC2)o1	nt	nt	nt	nt	-15%	nt
COCCn1c(=O)cnc2cnc(Nc3cccc(OC)c3)nc21	nt	?	?	-24%	?	9.2µM*
Cc1ccc(C(=O)Nc2ccccc2N2CCCCC2)cc1[N+](=O)[O-]	?	16µM*	21%	-9%	-17%	?
COc1ccc(-c2nc(NC(=O)c3ccc(OCC(=O)Nc4ccc(F)cc4)c(OC)c3)sc2C)cc1	?	18µM*	20µM*	?	-20%	?
COc1cc(C(=S)N2CCOCC2)cc(OC)c1OS(=O)(=O)c1ccc(C)cc1	?	3%	-5%	33%	-9%	-9%
CC(C)C[C@H](NC(=O)c1[nH]cnc1C(=O)Nc1ccccc1)C(=O)OC(C)(C)C	?	?	8.9µM*	5µM*	?	26µM*
COc1ccccc1CCC(=O)Nc1ccc2c(c1)c(=O)n(C)n2-c1cccs1	nt	3.7µM*	nt	nt	-2%	3.7µM*
CCCCCCn1c(SCC)nc2c1c(=O)[nH]c(=O)n2C	nt	nt	nt	nt	-47%	nt
CCCCC(=O)NC1(C(F)(F)F)C(=O)N(C2CCCC2)C(C)=C1C(=O)OC (centres undefined)	nt	nt	nt	nt	-4%	nt
O=C(N/N=C/c1cccc(C(F)(F)F)c1)c1cccs1	nt	nt	nt	nt	-9%	nt
COc1ccccc1NC(=S)N(Cc1ccccc1)Cc1ccccn1	0%	?	?	11µM*	-5%	?
O=C(NNc1c2ccccc2nc2ccccc12)c1cccc(O)c1	15µM*	12µM*	-27%	-7%	-19%	?
Cn1c(CNc2cccc(Cl)c2)nnc1SCC#N	-1%	0%	-12%	25%	-13%	7%
COc1ccc2c(C)c(CCC(=O)NCCc3ccc(OC)c(OC)c3)c(=O)oc2c1	nt	?	nt	nt	-20%	13µM*
COc1ccc(NC(=S)NC(NC(=O)/C=C/c2ccccc2)C(Cl)(Cl)Cl)cc1 (centres undefined)	-5%	18µM*	?	?	9%	?
COc1cccc(C(=O)Nc2cc([N+](=O)[O-])ccc2N2CCN(C)CC2)c1	-19%	-20%	3%	-27%	11%	?
Cn1c(CN2CCC(O)CC2)nnc1C1CCCN(C(=O)CCN)C1 (centres undefined)	nt	nt	nt	nt	-18%	nt
CCCC(=O)Nc1c(C(=O)OCC)[nH]c2ccc(F)cc12	nt	nt	nt	nt	-2%	nt
CSc1cccc(NC(=O)c2cc(Cl)ccc2F)c1	nt	nt	nt	nt	9%	nt
CC(C)OCCCNC(=O)c1ccc2c(=O)n(Cc3ccc4c(c3)OCO4)c(=S)[nH]c2c1	?	-11%	2%	3%	6%	0%
CCCc1noc(-c2cn(C3CCN(C(=O)c4cc(F)ccc4Cl)CC3)nn2)n1	nt	nt	nt	nt	38%	nt
SMILES	ELG1 repair inh	TDP1 cell noCPT	Gal4-VP16 FLuc	RORg inh	12-LOX inh	TDP1 cell CPT
Cc1cc2oc(=O)cc(CN3CCN(C(=O)C4COc5ccccc5O4)CC3)c2cc1C (centres undefined)	nt	nt	nt	nt	-25%	nt
O=C(CN1CCOCC1)NN=C(c1ccccc1)c1ccccc1	9%	?	-3%	35%	-5%	7%
COCCN1CCCC2(CCN(c3nc4c(c(=O)[nH]c(=O)n4C)n3C)C2)C1=O (centres undefined)	nt	nt	nt	nt	31%	nt
COc1ccc(CN2C(=O)COC[C@H]2C(=O)NCCc2c[nH]c3ccccc23)c(OC)c1	nt	nt	nt	nt	20%	nt
O=C(c1cc(-c2cccc(O)c2)on1)N1CCN(C(c2ccccc2)c2ccccc2)CC1	-6%	13µM*	?	1%	15%[57.4 µM]	21µM*
O=S(=O)(Cc1ccccc1)c1cnc2ccccc2n1	2%	16µM*	-2%	?	0%	16µM*
O=C(N/N=C/c1cc(Br)cc(Br)c1O)c1ccncc1	?	0.65µM*	-26%	4µM*	?	2.6µM*
Cc1ccccc1NC(=O)c1ccc(N/N=C/c2ccccc2O)c([N+](=O)[O-])c1	0%	10µM*	-24%	19%	94%	8.2µM*
CC(C)c1nc2c(c(-c3ccc(O)cc3)n1)CN([S+](=O)([O-])c1ccccc1)CC2	nt	nt	nt	nt	-4%	nt
Cc1ccc(-c2csc(-c3nc(-c4cc(C)ccc4C)cs3)n2)c(C)c1	nt	nt	nt	nt	11%	nt
COC(=O)c1c(NC(=O)CCNCc2ccco2)sc2c1CCC2	1%	?	11%	-2%	?	23µM*
COc1ccccc1/C=C/c1nc(C#N)c(NCCCN2CCOCC2)o1	nt	nt	nt	nt	4%	nt
CCN1c2cc(C(=O)Nc3ccc(Cl)c(F)c3)ccc2C(=O)N2CCCCC21 (centres undefined)	nt	nt	nt	nt	18%	nt
Cc1nc2c(c(NCCc3cnn(-c4ccccc4)c3)n1)CCNCC2	nt	nt	nt	nt	84%	nt
CC(OC(=O)c1ccccc1O)C(=O)Nc1cccc(Cl)c1 (centres undefined)	-10%	13µM*	-18%	-26%	-7%	-2%
Cc1c(-c2ccc(F)cc2)[nH]c2ccc(CNC(=O)c3n[nH]c4c3CCCC4)cc12	nt	nt	nt	nt	29%	nt
COc1ccc(C2(c3ccc(OC)cc3)NC(=O)N(CC(=O)Nc3cc(C)ccc3OC)C2=O)cc1	-3%	?	12%	5%	-3%	18µM*
CCCCN(Cc1ccc(S(=O)(=O)NC)cc1)Cc1ccco1	nt	nt	nt	nt	21%	nt
CCCCN(C)c1nc(-c2ccco2)c2c(c1C#N)CC(C)(C)OC2	-20%	?	?	-91%	40µM*	?
Cc1ccc(Cn2c(C3CCN(C(=O)Cc4cccc(F)c4)CC3)n[nH]c2=O)cc1	nt	nt	nt	nt	10%	nt
N#Cc1ccc(CCC(=O)O)cc1	nt	nt	nt	nt	28µM*	nt
Cc1nccn1-c1ccc(CNC(=O)C(c2ccc(F)cc2)N(C)C)cc1 (centres undefined)	nt	nt	nt	nt	25%	nt
Cc1c(-c2ccccc2)sc2nc[nH]c(=S)c12	13%	?	1µM*	0.5µM*	-19%	?
CC(C)C[C@@H]1N[C@H](C(=O)NCCN(C)C)Cc2cn(Cc3ccncc3)c3cccc1c23	nt	nt	nt	nt	76%[176 µM]	nt

Compound activity from PubChem BioAssay.
